# Screening results as filed in PubChem.
# The list is not random: actives were taken first. Their share in the collection is about 7.3%.
# Gal4-VP16 FLuc: Gal4-VP16 reporter inhibition counter-screen; Potency, µM (highest dose often 53.6 µM), inactives show at the highest dose activity, negative = inhibition, most hits filed as inhibitors; Drosophila S2 Gal4-VP16 UAS-luciferase, luminescence, 20 h; actives 3.5% (n = 310,000);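 note: Gal4-VP16 expression switched on by copper sulfate through the metallothionein promoter; nearly all actives have a fitted effect of over 50% in size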
# RORgamma inh: inhibitors of mouse ROR gamma transcriptional activity; P51450; Drosophila S2 Gal4-RORgamma UAS-luciferase reporter, 20 h; Potency, µM (titrated, usually from 53.6 µM), inactives show top-dose activity change, negative = inhibition, hits mostly inhibitors; actives 5.4% (n = 310,000); note: nearly all actives have a fitted effect of over 60% in size
# Target sequence (P51450 whole entry, looked up, the tested form may be a part): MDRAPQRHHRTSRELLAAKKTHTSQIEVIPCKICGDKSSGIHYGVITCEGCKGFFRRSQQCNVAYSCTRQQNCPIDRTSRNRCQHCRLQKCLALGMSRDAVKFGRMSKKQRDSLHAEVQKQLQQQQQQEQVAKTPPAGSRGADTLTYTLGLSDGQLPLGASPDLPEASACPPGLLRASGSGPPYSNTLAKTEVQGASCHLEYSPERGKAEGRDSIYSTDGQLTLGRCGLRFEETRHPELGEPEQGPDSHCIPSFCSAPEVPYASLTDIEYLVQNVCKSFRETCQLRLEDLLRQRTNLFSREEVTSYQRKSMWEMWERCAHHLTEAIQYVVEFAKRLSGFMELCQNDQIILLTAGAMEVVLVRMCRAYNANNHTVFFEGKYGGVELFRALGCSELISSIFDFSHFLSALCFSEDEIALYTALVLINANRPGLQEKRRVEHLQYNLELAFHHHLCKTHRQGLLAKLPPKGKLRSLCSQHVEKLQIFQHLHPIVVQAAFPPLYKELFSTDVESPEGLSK
#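 Compounds are pin-transferred onto Drosophila Schneider cells expressing a copper-inducible Gal4–ROR gamma transactivation domain fusion. After 1 hr, copper sulfate is added to 700 uM final; luciferase is read 20 hr later.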
# Tau fluor counter: counter-screen for tau fibril formation inhibitors; tau K18 P301L Alexa594 fluorescence, heparin fibrillization; Potency, µM (highest dose often 57.7 µM), for inactives: at the top dose activity change, negative = decrease; actives 0.93% (n = 280,000); AID 1463; note: nearly all actives have a fitted effect of over 55% in size
#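 Human K18 P301L tau (15 uM unlabeled plus 0.24 uM Alexa 594-labeled, final) in 100 mM sodium acetate pH 7 was mixed with compound and 20 uM heparin and incubated 6 hr at 37 C.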
# Tau ThT inhib: blocks human tau fibril formation measured by thioflavin T | P10636 | recombinant tau K18 P301L, heparin-induced fibrillization, ThT fluorescence | Potency, µM (doses to about 57.4 µM), for the others: top-dose activity, negative = inhibition, actives largely listed as inhibitors | actives 2.1% (n = 270,000) | AID 1460; note: nearly all actives have a fitted effect of over 55% in size
# Target sequence (P10636 561-689 P618L limits assumed): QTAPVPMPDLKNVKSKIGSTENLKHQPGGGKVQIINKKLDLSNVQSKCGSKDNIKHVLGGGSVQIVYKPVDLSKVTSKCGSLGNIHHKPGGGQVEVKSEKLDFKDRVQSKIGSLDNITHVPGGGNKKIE
#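 Using a mix of unlabeled (15 uM) and Alexa 594-labeled (0.24 uM) tau K18 P301L, heparin-triggered fibrillization over 6 hr at 37 C was scored by ThT fluorescence.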
# Tau FP inhib: blocks human tau fibril formation measured by polarization; P10636; K18 P301L tau heparin fibrillization, Alexa594 FP, 6 h; Potency, µM (highest dose often 57.7 µM), for inactives: at the top dose activity, negative = inhibition, most hits filed as inhibitors; actives 0.39% (n = 280,000); note: nearly all actives have a fitted effect of over 55% in size
#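 Read-out: fluorescence polarization of Alexa 594-labeled tau (0.24 uM), 555 nm excitation, 632 nm emission. Mixtures held 15 uM unlabeled K18 P301L, compound and 20 uM heparin, pH 7 acetate buffer, incubated 6 hr at 37 C.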
# The depositor's hits bear a star; ? = inconclusive; . = not tested or not shown; [ ] = another dose, or the depositor's remark. Calls come from the whole dose curve; as a rule, active = well fitted curve in the direction sought with a large enough effect; inconclusive = small, poorly fitted or top-dose-only effect, or another doubt; inactive = no such curve, though single readings can be large; an effect the other way counts as inactive or inconclusive. % is set by controls: 0 for no effect and ±100 for the full control effect; potency is the fitted concentration of half-maximal effect.
SMILES,Gal4-VP16 FLuc,RORgamma inh,Tau fluor counter,Tau ThT inhib,Tau FP inhib
CCOC(=O)Cn1cc(/C=C/[N+](=O)[O-])c2ccccc21,12.6µM*,?,0.5%,?,3.1%
Cc1ccc(C(=O)C(NC(=O)c2ccco2)Nc2sc3c(c2C(N)=O)CCCC3)cc1 (configuration not stated),5.1%,?,?,28.2µM*,-12.1%
CCCCC1=CC2=C(OC(C)=O)C(=O)C(C)(OC(=O)CCC(=O)OC)C(=O)C2=CO1 (configuration not stated),-3.3%,-6.8%,-17.9%,?,10.8%
Oc1ccc(Cl)cc1-c1cc(-c2ccccc2Cl)[nH]n1,10µM*,4.47µM*,?,-12.2%,-17.8%
Oc1ccccc1OCc1nc2ccccc2s1,22.9%,?,-16.8%,?,-1.4%
COc1ccc(S(=O)(=O)Nc2cccc(S(=O)(=O)N3CCCCCC3)c2)cc1,-11.5%,25.8%,?,-9.8%,-11.5%
O=C(CSc1nc2ccccc2c(=O)[nH]1)N1CCOCC1,11.3%,32.5%,4.1%,7.5%,2.8%
COc1ccccc1C(=O)NC(=S)Nc1ccccc1N1CCCC1,?,10µM*,.,.,.
COc1cc(C(=O)NC(=S)Nc2ccc(Cl)c(C(=O)O)c2)cc(OC)c1OC,-6.0%,-5.4%,-0.3%,-3.4%,-3.6%
CC(=O)Oc1c(-c2ccco2)oc2ccccc2c1=O,?,12.6µM*,-2.9%,-12.0%,0.9%
Cn1cc(Cl)c(C(=O)Nc2nc3ccccc3s2)n1,?,-84.9%,-3.1%,-0.6%,9.8%
CSCC[C@H](NC(=O)[C@H](CC(C)C)NC(=O)CNC(=O)[C@H](Cc1ccccc1)N(C)C(=O)[C@H](Cc1ccccc1)NC(=O)[C@H](CC(=O)O)NC(=O)[C@@H](N)CC(=O)O)C(N)=O,1.2%,11.1%,.,.,.
COC(=O)c1c(C)sc(-c2c(-c3ccc(F)cc3)[nH]c3[nH]c(=O)[nH]c(=O)c23)c1O,.,.,10µM*[quencher],?,5.5%
Cc1cc(N/N=C/c2c(O)ccc3ccccc23)nc(-c2ccccc2O)n1,3.98µM*,7.08µM*,9.6%,9.4%,-1.0%
CNC(=O)NC(=S)NC(=O)c1ccc(OC)cc1,-26.8%,11.2µM*,-0.1%,-3.7%,-2.8%
Cc1cc([N+](=O)[O-])cc(/C=N\NC(=O)C2COc3ccccc3O2)c1O (configuration not stated),4.47µM*,2.24µM*,?,12.6µM*,8.7%
CC(C)Oc1cccc(C(=O)NC(=S)Nc2ccc(N3CCN(C)CC3)cc2)c1,?,5.62µM*,?,?,?
Cc1cc(C(=O)NCCC2=CCCCC2)c(C)o1,?,10µM*,-10.6%,?,?
CCOc1ccc(-n2nc(CO)c(C(=O)NCCCc3ccccc3)n2)cc1,.,.,-9.8%,?,6.4%
Cc1cccc(N2CSC3=C(C#N)C(c4ccc(C)o4)CC(=O)N3C2)c1 (configuration not stated),17.6%,8.0%,-26.6%,14.1µM*,?
Cc1ccc(C(=O)N/N=C\c2ccc[nH]2)cn1,-1.2%,?,-4.1%,-10.1%,3.2%
CC(C)CCCC(C)C1CCC2C3CC=C4CC(=O)CC[C@@]4(C)C3CC[C@@]12C (some centres not stated),-2.5%,-4.8%,-6.9%,-15.4%,-1.0%
COc1ccc(-c2nnc(NC(=O)c3ccc(S(=O)(=O)N4CCCc5ccccc54)cc3)o2)cc1,0.501µM*,0.282µM*,-23.4%,-20.4%,0.2%
CCCCCOC(=O)CSc1ncnc2sc3c(c12)CCC(C)C3 (configuration not stated),.,.,-8.3%,-17.9%,-10.7%
CCn1c(C)nc2cc(C(=O)OC)ccc21,1.2%,21.2%,-6.3%,-13.6%,-7.0%
SMILES,Gal4-VP16 FLuc,RORgamma inh,Tau fluor counter,Tau ThT inhib,Tau FP inhib
CC(c1nc2ccccc2n1Cc1ccccc1)N1CCCCC1 (configuration not stated),?,14.1µM*,.,.,.
O=C(O)c1ccccc1NS(=O)(=O)c1ccc(NNC(=S)Nc2ccc(OC(F)F)cc2)c([N+](=O)[O-])c1,-16.1%,-27.5%,10µM*[quencher],7.08µM*,25.1µM*
COCCCNC(=S)N(Cc1ccccc1)Cc1nc2ccccc2c(=O)[nH]1,?,15.8µM*,-8.1%,0.0%,-2.8%
O=S1(=O)C=C(Sc2nc3ccccc3s2)c2ccccc21,2.82µM*,4.47µM*,-13.7%,10µM*,?
COc1ccc(-c2coc3ccc(OC4OC(COC(C)=O)C(OC(C)=O)C(OC(C)=O)C4OC(C)=O)c(OC(C)=O)c3c2=O)cc1 (configuration not stated),-4.5%,12.3%,-7.2%,-9.3%,-3.6%
CCc1ccc(N2C(=O)C(Cl)=C(N3CCOCC3)C2=O)cc1,12.6µM*,30.0%,11.4%,12.8%,1.3%
COc1ccccc1-c1cn[nH]c1-c1ccc(OCc2ccc([N+](=O)[O-])cc2)cc1O,-21.1%,?,-23.7%,4.5%,?
CC(=O)NC(=S)Nc1ccccc1F,?,?,-2.8%,-0.1%,-4.6%
COc1cccc2oc(-c3ccc(O)cc3)cc(=O)c12,?,-33.4%,-12.0%,-7.4%,-0.3%
CCCOc1ccc(/C=N/Nc2ccccc2[N+](=O)[O-])c(O)c1,?,7.08µM*,-23.2%,?,4.9%
Cc1cc(C)c(NC(=O)c2cccc3c2C(=O)N(C2CCCCC2)C3)c(C)c1,5.5%,-20.4%,.,.,.
COc1cc([N+](=O)[O-])ccc1NC(=O)N1CCCCCC1,?,12.6µM*,.,.,.
COc1cc(Cl)c(C)cc1NC(=O)CCn1c(=O)c2cccn2c2cccnc21,.,.,-1.3%,9.0%,-3.5%
CCOc1ccc(N(CC(=O)NC2CCCCC2)C(=O)Cn2nnc(-c3ccc(C)o3)n2)cc1,15.7%,3.5%,.,.,.
Cc1ccccc1NC(=O)c1cccc(C(=O)Nc2ccccc2C)n1,-1.0%,38.1%,.,.,.
CN1C(=O)c2c(sc3c2CCCC3)NC1c1ccccc1O (configuration not stated),?,39.6%,?,?,-10.6%
Nc1cc(Cl)nc(N/N=C/c2ccc([N+](=O)[O-])cc2)n1,-3.2%,43.9%,-22.6%,5.62µM*,3.5%
Cn1c2c(c(=O)n(C)c1=O)C(c1ccccc1Cl)C(C#N)=C(N)O2 (configuration not stated),17.8%,-11.0%,-21.9%,.,?
COc1ccc(NC(=O)/C(C#N)=C/c2ccc(Sc3nncn3C)c([N+](=O)[O-])c2)cc1,22.4µM*,-40.1%,-25.7%,?,2.5%
Cc1nc2ccccc2nc1N1CCCC1,0.6%,-7.6%,-0.3%,-7.1%,13.0%
CC(C)(C)c1ccc(-c2n[nH]c(=S)n2Cc2ccccc2)cc1,7.08µM*,2.24µM*,.,.,.
Cn1cc(C(=O)C(=O)N2CCc3ccccc32)c2ccccc21,-0.4%,-20.0%,.,.,.
Cc1ccc(/C=C2\Sc3ccccc3C2=O)s1,?,11.2µM*,-15.5%,3.16µM*,1.9%
O=C(Nc1ccc2c(c1)OCO2)c1cc(-c2ccc(O)cc2)on1,?,0.0%,.,.,.
Cc1cc(C2(c3ccc(O)c(C)c3)C(=O)Nc3ccccc32)ccc1O,15.8µM*,-20.9%,?,0.2%,?
CCN(CC)CCn1c(=S)[nH]c2ccccc2c1=O,6.0%,-34.8%,4.0%,8.3%,2.4%
